Values joined by “and” are separate entries in the source; they are usually repeats but may differ in a detail not shown here. Equal values may be shown once. Where a structure was tested more than once in an assay, its records may differ in their call. Active and inactive are the calls of the source. Rule for the calls: active = hit-call score of the fitted dose curve at least 0.9, where 1 is the maximum; inactive = score below 0.9.
Columns and labels:
[1] = ATG_M_32_CIS: Attagene CIS-FACTORIAL HepG2 Assay for M32 Transcription Factor (Internal Marker) (AID 2282949); conditions: HepG2 Attagene cis-factorial M32 reporter, mRNA; actives raise or lower the signal;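 note: background control marker of the multiplexed CIS panel rather than a real target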
Outline: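 Internal background marker read-out: RT-PCR/capillary electrophoresis fluorescence of reporter transcripts from transiently transfected HepG2 cells after 24 h chemical exposure. Activity fitted bidirectionally relative to DMSO negative control.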

[2] = ATG_M_06_CIS: Attagene CIS-FACTORIAL HepG2 Assay for M06 Transcription Factor (Internal Marker) (AID 2282950); conditions: HepG2 Attagene CIS-FACTORIAL M06 internal marker reporter; actives raise or lower the signal
Outline: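 HepG2 liver cells, 24 h exposure. Reporter transcripts from transfected cis-element constructs quantified by RT-PCR/capillary electrophoresis fluorescence. Bidirectional curve fit against DMSO.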

[3] = biological target: Hypoxia-inducible factor 1-alpha (Homo sapiens) (UniProt Q16665); assay: ATG_HIF1a_CIS: Attagene CIS-FACTORIAL HepG2 Assay for human Hypoxia Inducible Factor 1 (HIF1A) (AID 2282951); conditions: HepG2 Attagene cis-factorial HIF1a reporter transcription; actives raise or lower the signal
Sequence of Hypoxia-inducible factor 1-alpha (Homo sapiens) (Q16665 whole entry, looked up): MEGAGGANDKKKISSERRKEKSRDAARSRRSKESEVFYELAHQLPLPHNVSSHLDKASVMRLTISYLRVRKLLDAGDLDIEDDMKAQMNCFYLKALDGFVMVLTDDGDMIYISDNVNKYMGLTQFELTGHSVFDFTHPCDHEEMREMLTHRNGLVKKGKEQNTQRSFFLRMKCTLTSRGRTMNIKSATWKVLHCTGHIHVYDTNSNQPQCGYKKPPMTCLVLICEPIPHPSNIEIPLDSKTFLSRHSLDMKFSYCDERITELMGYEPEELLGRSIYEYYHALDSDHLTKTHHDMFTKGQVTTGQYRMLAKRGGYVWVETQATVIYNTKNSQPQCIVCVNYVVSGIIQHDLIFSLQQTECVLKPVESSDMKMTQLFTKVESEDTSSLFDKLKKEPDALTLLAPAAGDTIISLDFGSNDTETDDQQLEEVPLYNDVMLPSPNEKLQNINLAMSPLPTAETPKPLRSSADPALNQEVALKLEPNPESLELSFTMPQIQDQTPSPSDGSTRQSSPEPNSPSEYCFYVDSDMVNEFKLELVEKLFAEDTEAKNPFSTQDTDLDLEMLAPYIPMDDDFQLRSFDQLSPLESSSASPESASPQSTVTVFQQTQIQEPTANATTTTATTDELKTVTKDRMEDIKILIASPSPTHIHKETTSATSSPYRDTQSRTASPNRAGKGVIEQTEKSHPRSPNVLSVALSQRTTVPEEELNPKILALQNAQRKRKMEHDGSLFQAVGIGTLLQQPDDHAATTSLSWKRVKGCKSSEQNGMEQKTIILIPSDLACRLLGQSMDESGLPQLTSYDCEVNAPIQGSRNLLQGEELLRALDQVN
Outline: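 HepG2 cells transiently transfected with multiplexed cis-promoter reporter units; reporter mRNA read 24 h after dosing by RT-PCR, 6-FAM primer-extension labelling, HpaI digestion and capillary electrophoresis. Bidirectional fit versus DMSO baseline.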

[4] = biological target: Hepatocyte nuclear factor 6 (Homo sapiens) (UniProt Q9UBC0); assay: ATG_HNF6_CIS: Attagene CIS-FACTORIAL HepG2 Assay for human Hepatocyte Nuclear Factor 6 (HNF6) (AID 2282952); conditions: HepG2 Attagene cis-factorial HNF6 reporter transcription; actives raise or lower the signal
Sequence of Hepatocyte nuclear factor 6 (Homo sapiens) (Q9UBC0 whole entry, looked up): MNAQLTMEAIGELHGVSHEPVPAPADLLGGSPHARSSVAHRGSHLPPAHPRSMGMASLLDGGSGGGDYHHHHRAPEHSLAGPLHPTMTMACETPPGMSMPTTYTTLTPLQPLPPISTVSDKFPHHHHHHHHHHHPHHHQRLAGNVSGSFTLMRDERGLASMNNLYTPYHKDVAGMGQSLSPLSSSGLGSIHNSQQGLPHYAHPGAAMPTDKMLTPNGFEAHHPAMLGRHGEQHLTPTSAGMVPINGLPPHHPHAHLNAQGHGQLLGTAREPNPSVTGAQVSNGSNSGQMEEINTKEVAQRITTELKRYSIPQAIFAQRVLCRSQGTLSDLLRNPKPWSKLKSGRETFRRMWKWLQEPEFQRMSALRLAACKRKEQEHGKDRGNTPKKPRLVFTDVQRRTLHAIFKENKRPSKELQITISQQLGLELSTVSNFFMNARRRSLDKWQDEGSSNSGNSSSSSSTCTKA
Outline: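 Cells are HepG2 carrying transiently transfected cis-promoter reporter units. Treatment lasts 24 h, after which reporter transcripts are reverse-transcribed, amplified, FAM-labelled and sized by capillary electrophoresis. DMSO serves as baseline.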

[5] = biological target: Heat shock factor protein 1 (Homo sapiens) (UniProt Q00613); assay: ATG_HSE_CIS: Attagene CIS-FACTORIAL HepG2 Assay for human Heat Shock Transcription Factor 1 (HSE) (AID 2282953); conditions: HepG2 HSE cis-reporter, Attagene RNA transcription; actives raise or lower the signal
Sequence of Heat shock factor protein 1 (Homo sapiens) (Q00613 whole entry, looked up, the tested form may be a part): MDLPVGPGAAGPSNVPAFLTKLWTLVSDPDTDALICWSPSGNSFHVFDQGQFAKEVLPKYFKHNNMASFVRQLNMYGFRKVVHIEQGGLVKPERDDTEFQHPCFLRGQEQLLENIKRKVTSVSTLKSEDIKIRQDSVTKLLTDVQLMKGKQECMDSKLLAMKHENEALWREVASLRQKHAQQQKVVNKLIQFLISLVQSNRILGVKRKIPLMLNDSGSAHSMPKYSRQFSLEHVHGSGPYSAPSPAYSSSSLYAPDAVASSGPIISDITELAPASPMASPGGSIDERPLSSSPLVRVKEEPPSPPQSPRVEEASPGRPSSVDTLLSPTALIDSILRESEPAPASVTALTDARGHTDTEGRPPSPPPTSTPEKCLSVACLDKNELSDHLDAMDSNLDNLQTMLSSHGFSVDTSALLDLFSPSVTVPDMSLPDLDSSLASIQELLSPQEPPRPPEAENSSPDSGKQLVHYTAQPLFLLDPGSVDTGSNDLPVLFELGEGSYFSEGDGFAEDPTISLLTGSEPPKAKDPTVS
Outline: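 Endogenous transcription factor activity captured via cis-promoter reporter units transfected into HepG2; treatment lasted 24 h. Fluorescence intensity of reporter fragments analysed with bidirectional curve fitting, DMSO baseline.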

[6] = ATG_MRE_CIS: Attagene CIS-FACTORIAL HepG2 Assay for human Metal Responsive Element (MRE) (AID 2282954); conditions: HepG2 MRE cis-reporter transcription, Attagene multiplex; actives raise or lower the signal
Outline: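 HepG2 cells transiently transfected with multiple cis-element reporter units measure endogenous MTF1-driven transcription. After 24 h compound exposure, reporter mRNA is quantified by RT-PCR with 6-FAM labelling, HpaI digestion and capillary electrophoresis; bidirectional fits versus DMSO.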

[7] = ATG_PBREM_CIS: Attagene CIS-FACTORIAL HepG2 Assay for human Phenobarbital-responsive Enhancer Module (PBREM) (AID 2282955); conditions: HepG2 PBREM cis-reporter, Attagene multiplexed transcription; actives raise or lower the signal
Outline: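 HepG2 cells transiently transfected with multiple cis-regulated reporter transcription units; endogenous factor activity at the PBREM element measured as reporter mRNA 24 h after dosing, via RT-PCR and capillary electrophoresis of fluorescent fragments; bidirectional fitting versus DMSO.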

[8] = biological target: Paired box protein Pax-6 (Homo sapiens) (UniProt P26367); assay: ATG_Pax6_CIS: Attagene CIS-FACTORIAL HepG2 Assay for human Paired Box 6 (PAX6) (AID 2282956); conditions: HepG2 CIS-FACTORIAL PAX6 reporter transcription, RNA readout; actives raise or lower the signal
Sequence of Paired box protein Pax-6 (Homo sapiens) (P26367 whole entry, looked up): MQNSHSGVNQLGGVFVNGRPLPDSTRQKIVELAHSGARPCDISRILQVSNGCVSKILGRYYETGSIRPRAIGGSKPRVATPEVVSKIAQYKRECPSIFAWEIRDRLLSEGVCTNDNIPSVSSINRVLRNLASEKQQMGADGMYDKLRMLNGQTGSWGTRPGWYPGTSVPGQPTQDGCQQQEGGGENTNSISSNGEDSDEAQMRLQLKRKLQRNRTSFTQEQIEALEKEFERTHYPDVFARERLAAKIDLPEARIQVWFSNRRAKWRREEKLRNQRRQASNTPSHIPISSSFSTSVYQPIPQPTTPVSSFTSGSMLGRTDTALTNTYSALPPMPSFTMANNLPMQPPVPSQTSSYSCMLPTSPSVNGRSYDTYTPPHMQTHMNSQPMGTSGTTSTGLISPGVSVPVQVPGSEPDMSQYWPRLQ
Outline: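 Transient MRTU transfection of HepG2 → compound exposure 24 h → TriZol RNA, oligo(dT) RT → PCR, 6-FAM primer extension, HpaI cut → capillary electrophoresis; activity fitted both directions against DMSO.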

[9] = ATG_PXRE_CIS: Attagene CIS-FACTORIAL HepG2 Assay for human Pregnane X Receptor Element (PXRE) (AID 2282957); conditions: HepG2 Attagene CIS-FACTORIAL PXRE reporter, mRNA; actives raise or lower the signal
Outline: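 Multiplexed cis-reporter assay in transiently transfected human HepG2 cells; 24 h chemical exposure. Reporter transcripts quantified by RT-PCR with fluorescent labeling and capillary electrophoresis.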

[10] = ATG_PPRE_CIS: Attagene CIS-FACTORIAL HepG2 Assay for human Peroxisome Proliferator-activated Response Element (PPRE) (AID 2282958); conditions: HepG2 PPRE cis-element reporter, Attagene transcription factor profiling; actives raise or lower the signal
Outline: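 HepG2 cells transiently transfected with multiplexed cis-element reporter units measure endogenous transcription factor activity. After 24 h compound exposure, reporter mRNA is quantified by RT-PCR, 6-FAM labeling, HpaI digestion and capillary electrophoresis; bidirectional fits are made against DMSO baseline.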

Measured: AC50

CC(C)(c1ccc(Oc2ccc(N)cc2)cc1)c1ccc(Oc2ccc(N)cc2)cc1
active: [6] 2.77 µM | [9] 2.01 µM
inactive: all other assays above

O=S(=O)(c1ccc(OCc2ccccc2)cc1)c1ccccc1O
active: [3] 33.4 µM | [4] 61.3 µM | [5] 44.2 µM | [6] 40.9 µM | [7] 24.1 µM | [8] 33.4 µM | [9] 7.94 µM | [10] 156 nM
inactive: [1] | [2]

Cc1ccccc1OCC(=O)O
inactive: all assays above

COC(=O)C(F)(F)C(F)(F)C(F)(F)F
inactive: all assays above

O=C(CC(=O)C(F)(F)C(F)(F)C(F)(F)F)c1cccs1
active: [3] 12.8 µM and 16.5 µM | [5] 86.8 µM | [6] 50 µM | [7] 69.7 µM | [9] 12.9 µM and 12.8 µM | [10] 8.07 µM and 26.2 µM
inactive: [1] | [2] | [4] | [5] | [6] | [7] | [8]

Brc1cc(Br)c(Oc2c(Br)cc(Br)c(Br)c2Br)cc1Br
inactive: all assays above

C=CCOCC(CO)(CO)CO
active: [9] 25.3 µM
inactive: all other assays above

O=C(O)C(=O)O
not listed: [10]
inactive: all other assays above

O=C(F)C(F)(F)C(F)(F)C(F)(F)C(=O)F
inactive: all assays above

CCCCCCCCCCCCOC(=O)c1cc(O)c(O)c(O)c1
active: [3] 6.75 µM | [5] 8.12 µM | [6] 18.5 µM | [7] 21.3 µM | [9] 2.94 µM
inactive: [1] | [2] | [4] | [8] | [10]

O=C1OC(=O)c2cc(-c3ccc4c(c3)C(=O)OC4=O)ccc21
inactive: all assays above

O=C(O)C(F)(F)OC(F)(F)C(F)(F)OC(F)(F)C(F)(F)OC(F)(F)C(F)(F)C(F)(F)C(F)(F)F
active: [3] 28.2 µM | [4] 70.1 µM | [5] 23.7 µM | [6] 31.4 µM and 28.9 µM | [8] 25.9 µM and 29.1 µM | [9] 11.1 µM and 4.38 µM | [10] 13.1 µM and 22.1 µM
inactive: [1] | [2] | [3] | [4] | [5] | [7]

CCCCCCCCCC=CCC1CC(=O)OC1=O (stereo not given)
not listed: [10]
inactive: all other assays above

COC(=O)CC(C(C)=O)C(=O)OC (stereo not given)
inactive: all assays above

Nc1cc(Cl)c(-c2cc(Cl)c(N)cc2Cl)cc1Cl
active: [5] 18.1 µM | [6] 13.2 µM | [9] 2.97 µM
inactive: all other assays above

CC(C)(C)c1ccc(O)c(O)c1
active: [3] 26.1 µM and 25.9 µM and 25.5 µM | [5] 133 µM [middle of 5 runs] | [8] 99.1 µM and 57.3 µM
inactive: [1] | [2] | [3] | [4] | [7] | [8] | [10]

Clc1ccc2c(Cl)ccnc2c1
active: [10] 41200 nM
inactive: all other assays above

NC(=NCCCCCCN=C(N)/N=C(\N)Nc1ccc(Cl)cc1)/N=C(\N)Nc1ccc(Cl)cc1
inactive: [1] | [2] | [3] | [4] | [5] | [7] | [8] | [9]
active: [1] 23.4 µM and 23.8 µM | [4] 25.7 µM | [6] 2.62 µM and 2.68 µM and 1.87 µM | [7] 4.31 µM

O=C(F)C(F)(F)C(F)(F)C(F)(F)C(F)F
inactive: all assays above

CCCCCCCCCCCC(=O)NCCCN(C)C
active: [3] 18.1 µM | [5] 17.5 µM | [6] 19.8 µM | [8] 19.6 µM | [9] 5.26 µM
inactive: all other assays above

NS(=O)(=O)O
inactive: all assays above

C=C(c1ccc(C(=O)O)cc1)c1cc2c(cc1C)C(C)(C)CCC2(C)C
active: [1] 32.2 µM | [5] 16.2 µM and 27.9 µM | [6] 13.8 µM and 23 µM | [7] 30.3 µM | [8] 14.9 µM and 25.3 µM | [10] 9.14 nM and 19.3 nM
inactive: [1] | [2] | [3] | [4] | [7]

O=S(=O)(O)c1ccc2cc(O)ccc2c1
not listed: [10]
inactive: all other assays above

CCCCCCCCCCCC[N+](C)(C)Cc1ccccc1
inactive: [1] | [2] | [3] | [4] | [5] | [6] | [7] | [8] | [9] | [10]
active: [1] 20.3 µM | [4] 17.6 µM | [5] 18.7 µM

O=CC(F)(F)C(F)(F)C(F)(F)F
inactive: all assays above

COc1cc([N+](=O)[O-])ccc1N
inactive: all assays above

OCC(CO)(CBr)CBr
inactive: all assays above

CC=O
inactive: all assays above

FC1(F)C=CC(F)(F)C1(F)F
inactive: all assays above

CC(C)C=O
active: [3] 157 µM
inactive: [1] | [2] | [3] | [4] | [6] | [7] | [8] | [10]

O=C1OC(=O)C(F)(F)C1(F)F
inactive: all assays above

CCCCCCCCCCCC[N+](C)(C)CCCCCCCCCCCC
active: [6] 4.84 µM | [7] 25.3 µM
inactive: all other assays above

CCCC=O
inactive: all assays above

Cc1cc(C(C)(C)C)c(O)c(C(C)(C)C)c1
active: [1] 53.6 µM | [5] 95.9 µM | [6] 52.9 µM and 91.4 µM | [9] 8.81 µM and 603 nM | [10] 11900 nM
inactive: [1] | [2] | [3] | [4] | [5] | [7] | [8] | [10]

Cc1cc(C(=C2C=CC(=Nc3ccc(S(=O)(=O)O)cc3)C=C2)c2ccc(Nc3ccc(S(=O)(=O)O)cc3)cc2)cc(S(=O)(=O)O)c1N
inactive: all assays above

FCOC(C(F)(F)F)C(F)(F)F
inactive: all assays above

CCCCCCCCCCCC(=O)O
inactive: [1] | [2] | [3] | [4] | [5] | [6] | [8] | [10]
active: [6] 181 µM

CCCCCCCCC(C)=O
inactive: all assays above

CCc1ccccc1O
active: [9] 10.8 µM
inactive: all other assays above

CC1COCc2cc3c(cc21)C(C)(C)C(C)C3(C)C (stereo not given)
active: [1] 163 µM | [5] 147 µM | [6] 144 µM | [8] 160 µM | [9] 1.23 µM
inactive: all other assays above

COCC1CCC(CO)CC1 (stereo not given)
inactive: all assays above

O=C(Nc1ccc(Cl)c(Cl)c1)c1cc(Cl)cc(Cl)c1O
active: [3] 0.378 µM | [5] 52 µM | [6] 25.8 µM | [7] 1.35 µM | [8] 30.5 µM | [9] 1.49 µM | [10] 648 nM
inactive: [1] | [2] | [4]

O=C(NCc1ncc(C(F)(F)F)cc1Cl)c1c(Cl)cccc1Cl
active: [9] 0.799 µM
inactive: all other assays above
